Results published in PubChem BioAssay (NCATS).
Where “and” joins values, the source holds several entries; their conditions need not be identical. Equal values may be shown once. Records with an inconclusive call do not appear. Entries that show only a call come without a potency. Calls of active or inactive are those of the source. Unless noted, calls follow the shape of the dose curve; as a rule, active = well fitted curve in the direction sought with a large enough effect; inconclusive = small, poorly fitted or top-dose-only effect, or another doubt; inactive = no such curve, though single readings can be large; an effect the other way counts as inactive or inconclusive.

How the values were obtained:
[1] = qHTS to identify inhibitors of the type 1 interferon - major histocompatibility complex class I in skeletal muscle: primary screen against the NCATS Mechanism Interrogation Plate v5.0 (MIPE) Libary (AID 1347411); conditions: iHSKM cells + IFN-b, HiBiT-tagged MHC-I luminescence, 24 h; series mostly up to 45.8 µM; also: potency is read from the fitted curve at half-maximal effect; nearly all actives have a fitted effect of over 65% in size
How it was run: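 Seed engineered human myoblasts (HLA-B HiBit) in medium without dexamethasone containing 4 ng/ml IFN-beta; after 1 hr add compound titrations (top 46 uM final). Incubate 24 hrs at 37 C, lyse 10 min with HiBiT reagent, read luminescence.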

[2] = Primary qHTS for inhibitors of nuclear receptor binding SET domain protein 2 (NSD2) in an isogenic RCH-ACV NSD2 p.E1099K mutant (9B) (AID 1645876); conditions: RCH-ACV NSD2 E1099K (9B) viability, CellTiter-Glo, 72 h; series mostly up to 44.9 µM; also: nearly all actives have a fitted effect of over 70% in size; also: potency is read from the fitted curve at half-maximal effect
[3] = Primary qHTS for inhibitors of nuclear receptor binding SET domain protein 2 (NSD2) in an RCH-ACV wild type WT cells (2C) (AID 1645877); conditions: RCH-ACV (leukaemia line) NSD2 WT (2C) viability, CellTiter-Glo, 72 h; series mostly up to 44.9 µM; also: nearly all actives have a fitted effect of over 70% in size; also: potency is read from the fitted curve at half-maximal effect
[4] = molecular target: Glutathione peroxidase 1 (Homo sapiens) (UniProt P07203); assay: Primary qHTS Assay for Inhibitors of Recombinant Selenoprotein Glutathione Peroxidase 1 (GPX1) (AID 1845191); conditions: recombinant GPX1, GR-coupled NADPH fluorescence, 15 min; series mostly up to 48.8 µM; also: nearly all actives have a fitted effect of over 65% in size; also: potency is read from the fitted curve at half-maximal effect
Chain of Glutathione peroxidase 1 (Homo sapiens) (P07203 whole entry, looked up): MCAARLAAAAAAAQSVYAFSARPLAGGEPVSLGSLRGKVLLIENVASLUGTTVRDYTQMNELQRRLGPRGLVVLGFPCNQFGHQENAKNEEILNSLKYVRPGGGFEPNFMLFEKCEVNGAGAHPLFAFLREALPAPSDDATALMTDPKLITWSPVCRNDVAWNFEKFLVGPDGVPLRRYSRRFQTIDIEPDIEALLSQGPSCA
How it was run: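 GPX1 10 nM, GR 100 nM, GSH 1 mM, NADPH 0.5 mM, CHP 0.5 mM (final). 30-min cpd preincubation, RT. Ex340/Em450 read t=0, t=15 min.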

[5] = molecular target: Phospholipid hydroperoxide glutathione peroxidase GPX4 (Homo sapiens) (UniProt P36969); assay: Primary qHTS Assay for Inhibitors of Recombinant Selenoprotein Glutathione Peroxidase 4 (GPX4) (AID 1845192); conditions: recombinant GPX4, GR-coupled NADPH fluorescence, 15 min; series mostly up to 50 µM; also: nearly all actives have a fitted effect of over 65% in size; also: potency is read from the fitted curve at half-maximal effect
Chain of Phospholipid hydroperoxide glutathione peroxidase GPX4 (Homo sapiens) (P36969 whole entry, looked up): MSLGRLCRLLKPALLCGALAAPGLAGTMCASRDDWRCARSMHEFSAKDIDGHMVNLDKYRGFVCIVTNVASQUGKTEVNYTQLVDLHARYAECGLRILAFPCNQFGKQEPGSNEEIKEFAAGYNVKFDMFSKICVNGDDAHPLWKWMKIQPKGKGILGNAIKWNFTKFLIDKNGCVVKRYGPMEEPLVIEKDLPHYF
How it was run: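 qHTS, GR-coupled: GPX4 200 nM + cpd 30 min RT → GSH 1 mM, NADPH 0.5 mM, GR 100 nM → CHP 0.5 mM start; fluor 340/450 at t0 and t15 min; no-enzyme wells as control.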

[6] = qHTS drug screen for cell cycle checkpoint inhibitors in PARPi-resistant BRCA-mutant ovarian cancer cell lines. (AID 1963452; calls by dose curve); conditions: PEO1/OlaR viability, CellTiter-Glo luminescence, 96 h, stronger effect = lower value
How it was run: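 PEO1, PEO4 and PEO1/OlaR ovarian cancer cells, 600 per well, exposed 96 h at 37C to a dilution series. Viability read by CellTiter-Glo luminescence, normalized to DMSO and empty wells; activity summarized as Z-AUC.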

[7] = qHTS assay to identify inhibitors of the type 1 interferon - major histocompatibility complex class I in skeletal muscle: Counter screen cell viability and HiBit confirmation (AID 1347412); conditions: iHSKM muscle cells + IFN-b, HiBiT or CellTiter-Glo, 24 h; for Potency: HiBiT; for activity change, negative = inhibition: Viability, at 45.9 µM (top of the series); also: potency is read from the fitted curve at half-maximal effect; as to all read-outs here: nearly all actives have a fitted effect of over 60% in size
How it was run: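 Myoblasts (C25cl48, HLA-B HiBiT) seeded in medium without dexamethasone, IFN-b 4 ng/ml added except unstimulated columns; 1 hr later compounds pinned (12-pt 1:3, top 46 uM final). Incubated 24 hrs, lysed 10 min, luminescence measured.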

[8] = molecular target: Cytochrome P450 3A4 (Homo sapiens) (UniProt P08684); assay: qHTS Assay for Activators of Cytochrome P450 3A4 (AID 885); conditions: recombinant CYP3A4, Luciferin-PPXE luminescence, 60 min; series mostly up to 57.1 µM; also: nearly all actives have a fitted effect of over 65% in size
Chain of Cytochrome P450 3A4 (Homo sapiens) (P08684 whole entry, looked up): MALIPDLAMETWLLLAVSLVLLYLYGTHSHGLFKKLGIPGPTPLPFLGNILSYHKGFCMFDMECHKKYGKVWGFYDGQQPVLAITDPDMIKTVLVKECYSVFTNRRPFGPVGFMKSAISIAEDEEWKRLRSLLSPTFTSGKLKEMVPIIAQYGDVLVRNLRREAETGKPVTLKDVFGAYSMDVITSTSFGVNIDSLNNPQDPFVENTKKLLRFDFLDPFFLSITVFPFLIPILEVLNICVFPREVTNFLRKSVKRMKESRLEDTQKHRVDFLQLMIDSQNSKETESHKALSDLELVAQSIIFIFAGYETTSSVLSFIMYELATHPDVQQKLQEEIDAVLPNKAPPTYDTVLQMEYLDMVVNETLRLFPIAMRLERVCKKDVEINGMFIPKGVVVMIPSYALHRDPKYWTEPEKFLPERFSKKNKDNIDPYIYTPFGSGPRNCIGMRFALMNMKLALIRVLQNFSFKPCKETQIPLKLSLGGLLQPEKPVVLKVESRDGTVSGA
How it was run: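 Activators are scored by enhanced luminescence from CYP3A4 conversion of luciferin-PPXE (25uM, equal to KM) to luciferin, after 60 min at RT with an NADPH-regenerating system.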

[9] = qHTS Assay for Lipid Storage Modulators (AID 1519; calls by dose curve); conditions: Drosophila S3 cells, BODIPY lipid droplet/cell ratio, laser cytometry, cells loaded with oleic acid
How it was run: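 Cells seeded at 5,000 per well were treated with compounds over a concentration series and loaded with oleic acid (400 uM, as added). Lipid droplet fluorescence (488 nm excitation, 500-530 nm channel) was read by laser-scanning cytometry and normalized to 20 uM Triacsin C.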

[10] = COV-362 Cancer Cell Toxicity qHTS against the NCATS CANVASS Library (AID 1347352); conditions: COV-362 viability, CellTiter-Glo luminescence, 72 h; series mostly up to 38.3 µM
How it was run: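 First, 1000 cells go into each well and rest for 4 hours. Next, an 11-point dilution range is pinned in. Plates then incubate 72 hours before CellTiter-Glo addition and luminescence reading.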

[11] = KB-3-1 Cancer Cell Toxicity qHTS against the NCATS CANVASS Library (AID 1347366); conditions: KB-3-1 viability, CellTiter-Glo luminescence, 72 h; series mostly up to 46.1 µM; also: nearly all actives have a fitted effect of over 75% in size
How it was run: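 Seed KB-3-1 cells at 500/well in DMEM with 10% FBS, add compounds, incubate 72 hr at 37C and 5% CO2, then add CellTiter-Glo and read luminescence after 10 minutes.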

[12] = qHTS for Inflammasome Signaling Inhibitors: IL-1-beta AlphaLISA screen against the NCATS CANVASS Library (AID 1347379); conditions: THP-1 LPS/ATP, IL-1B AlphaLISA secretion, 16 h; series mostly up to 57.5 µM;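 also: human THP-1 cells primed with LPS then triggered with ATP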;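 as to activity change, negative = inhibition: secreted IL-1B measured as AlphaLISA emission at 615 nm; lower signal means less IL-1B release which is the wanted effect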
How it was run: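 Secreted IL-1B from human THP-1 cells quantified by AlphaLISA 16 hr after compound addition (final up to 57.5 uM). A 1 hr compound pretreatment preceded inflammasome activation with 250 ng/mL LPS plus 1.25 mM ATP (final).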

[13] = UWB1.289 Cancer Cell Toxicity qHTS against the NCATS CANVASS Library (AID 1347347); conditions: UWB1.289 viability, CellTiter-Glo luminescence, 72 h; series mostly up to 38.3 µM; also: nearly all actives have a fitted effect of over 60% in size
How it was run: (§1)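 Following a 4 h pre-incubation of 1000 seeded cells, compounds were pinned in an 11-pnt dilution series and left for 72 h; viability then came from CellTiter-Glo.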

[14] = Panc-1005 Cancer Cell Toxicity qHTS against the NCATS CANVASS Library (AID 1347349); conditions: Panc-1005 viability, CellTiter-Glo luminescence, 72 h; series mostly up to 38.3 µM; also: nearly all actives have a fitted effect of over 60% in size; also: potency is read from the fitted curve at half-maximal effect
How it was run: as §1

[15] = DH5-alpha competent E. coli microbial cell viability qHTS against the NCATS CANVASS Library (AID 1347377); conditions: BacTiter-Glo ATP luminescence, overnight; series mostly up to 46.1 µM
How it was run: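 Bacteria were dispensed at 0.2 OD, then compounds were pin-transferred. Plates were incubated overnight at 37C, after which BacTiter-Glo was added and luminescence measured 20 min later.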

[16] = qHTS for inhibitors of ER calcium dysfunction: SERCaMP assay screened against the NCATS CANVASS Library (AID 1347393); conditions: SH-SY5Y GLuc-SERCaMP (Gaussia luciferase released on ER calcium loss) secretion, thapsigargin, luminescence; series mostly up to 76.6 µM; also: nearly all actives have a fitted effect of over 40% in size; also: potency is read from the fitted curve at half-maximal effect;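 as to activity change, negative = inhibition: lower secreted reporter signal means inhibitor of ER calcium depletion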
How it was run: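 qHTS in SH-SY5Y reporter cells: 16 h compound pretreatment, 4 h thapsigargin, then secreted Gaussia luciferase measured by luminescence.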

[17] = HPAF-II Cancer Cell Toxicity qHTS against the NCATS CANVASS Library (AID 1347346); conditions: HPAF-II viability, CellTiter-Glo ATP luminescence, 72 h; series mostly up to 38.3 µM; also: nearly all actives have a fitted effect of over 55% in size; also: potency is read from the fitted curve at half-maximal effect
How it was run: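 First, HPAF-II cells are plated (1000 cells/well) and held 4 h at 37 degrees C. Next, compounds are pin-transferred as an 11-point series. After 72 h, CellTiter-Glo is added and luminescence measured.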

[18] = measured here: PEO1 parental Z-AUC

COC1CCC(N2C(=O)CNc3ncc(-c4ccc(C(C)(C)O)nc4)nc32)CC1 (centres undefined)
Potency [1]: 13.1 µM (active) | Potency [2]: 3.72 µM (active) | Potency [3]: 3.72 µM (active) | Potency [4]: 4.59 µM (active) | Potency [5]: 3.21 µM (active) | Z-AUC [6]: 1.16 (inactive) | Z-AUC [6, 18]: 0.788 | Z-AUC ([6]; measured here: PEO4 Z-AUC): 0.864 | Potency [7]: 11.1 µM (active) | activity change, negative = inhibition [7]: -5.62% (inactive)

C=C[C@@](C)(O)CC[C@@H]1[C@@]2(C)CCCC(C)(C)[C@@H]2CC[C@@]1(C)O
Potency [8]: inactive | activity change, negative = inhibition ([9]; at 57.5 µM (top of the series)): -12.3% (inactive) | max response ([9]; measured here: cell count channel max response): -15% | max response ([9]; measured here: lipid channel max response): -21.7% | Potency [10]: inactive | Potency [11]: inactive | Potency [12]: inactive

COC(=O)[C@@]1(C)CCC[C@]2(C)c3cc(OC)ccc3CC[C@@H]12
Potency [13]: inactive | Potency [14]: inactive | Potency [11]: inactive | outcome [15]: inactive

COc1cc2c(cc1OC)[C@@H](c1ccc3c(c1)OCO3)C(C)[C@@H](C)C2=O (some centres undefined)
Potency [14]: inactive | Potency [10]: inactive | Potency [11]: inactive | outcome [15]: inactive | Potency [12]: inactive

CN1CCc2cc3c(c4c2C1(C)C(=O)c1cc(O)ccc1-4)OCO3 (centres undefined)
outcome [15]: inactive | Potency [16]: 19.3 µM (active)

CC1=C(C)C(=O)OC(C(C)C2(O)CCC3C4C5OC5C5(O)CC=CC(=O)C5(C)C4CCC32C)C1 (centres undefined)
Potency [17]: inactive | Potency [11]: inactive | Potency [12]: inactive

COc1ccc([C@@H]2c3cc4c(cc3C[C@H](C)C2C)OCO4)cc1OC (some centres undefined)
Potency [12]: inactive | Potency [16]: inactive

OC1CCC(Oc2cccc3cnc(Nc4ccc5nc[nH]c5c4)nc23)CC1 (centres undefined)
Potency [1]: 0.523 µM (active) | Potency [2]: 0.59 µM (active) | Potency [3]: 0.468 µM (active) | Potency [4]: inactive | Potency [5]: inactive | Z-AUC [6]: -1.25 (inactive) | Z-AUC [6, 18]: -1.54 | Z-AUC ([6]; measured here: PEO4 Z-AUC): -0.421 | Potency [7]: 0.557 µM (active) | activity change, negative = inhibition [7]: 9.5% (inactive)

C/C1=C/[C@@H](C)[C@H](O)C/C=C/CC/C=C/C(=O)O[C@@H]1[C@H](C)C(=O)CCCC1CC(=O)NC(=O)C1
Potency [11]: inactive | Potency [12]: inactive | Potency [16]: inactive

CN(C)CCN1C(=O)c2cccc3cc(NC(N)=O)cc(c23)C1=O
Potency [1]: 7.39 µM (active) | Potency [2]: 2.35 µM (active) | Potency [3]: 1.86 µM (active) | Potency [4]: inactive | Potency [5]: inactive | Z-AUC [6]: -0.63 (inactive) | Z-AUC [6, 18]: -1.2 | Z-AUC ([6]; measured here: PEO4 Z-AUC): -1.08 | Potency [7]: 17.6 µM (active) | activity change, negative = inhibition [7]: -14% (inactive)

C[C@H]1CCC2(OC1)O[C@H]1C[C@H]3[C@@H]4CC(=O)[C@]5(O)C[C@H](O)CC[C@@]5(C)[C@H]4CC[C@@]3(C)[C@H]1[C@H]2C (some centres undefined)
Potency [10]: inactive | outcome [15]: inactive | Potency [12]: 24.3 µM (active)

CCc1c(-c2ccccc2C)nc2c(C#N)c[nH]n2c1=O
Potency [1]: 829 nM (active) and 1.31 µM (active) | Potency [2]: inactive | Potency [3]: inactive | Potency [4]: inactive | Potency [5]: inactive | Z-AUC [6]: 1.17 (inactive) and -0.599 (inactive) | Z-AUC [6, 18]: 1.23 and -0.433 | Z-AUC ([6]; measured here: PEO4 Z-AUC): 1.49 and -0.54 | Potency [7]: 1.4 µM (active) and 787 nM (active) | activity change, negative = inhibition [7]: 16.2% (inactive) and -8.52% (inactive)

O=C1CCC(=O)N(O)CCCCCNC(=O)CCC(=O)N(O)CCCCCNC(=O)CCC(=O)N(O)CCCCCN1
Potency [17]: 7.49 µM (active) | Potency [14]: 8.41 µM (active) | outcome [15]: inactive

C[C@H](CCC(O)C(C)(O)CO)[C@@]1(O)CC[C@@]2(C)C3=C(CC[C@@]21C)[C@@]1(C)CCC(OC(=O)CCC(=O)O)C(C)(C)[C@@H]1CC3 (some centres undefined)
Potency [14]: inactive | Potency [11]: inactive | outcome [15]: inactive | Potency [12]: inactive | Potency [16]: inactive

C=C[C@]1(C)CC[C@@H]([C@H](C)C(=O)/C=C/C(C)(C)O)O1
Potency [17]: inactive | Potency [14]: inactive | Potency [10]: inactive | outcome [15]: inactive

CC1=C[C@H]2[C@H]3C(=O)C(c4ccc(O)cc4)=C[C@@]3(c3ccc(O)cc3)[C@@H]1C(=O)[C@]2(C)O
outcome [15]: inactive | Potency [12]: inactive | Potency [16]: inactive

COc1cc2oc3ccccc3c(=O)c2cc1OC
Potency [13]: inactive | Potency [14]: inactive | Potency [10]: inactive | Potency [11]: inactive | outcome [15]: inactive
